Experimental findings from PubChem BioAssay (NCATS) are described below.

Results filed as inconclusive are left out. Unmarked numbers belong to inactive results. The source made the active and inactive calls. Calls follow the shape of the dose curve; as a rule, active = well fitted inhibition curve with a large enough effect; inconclusive = small, poorly fitted or top-dose-only effect; inactive = no such curve, though single readings can be large or run the other way.
Potency is read from the fitted curve at half-maximal effect.

The assay can be described thus: Counterscreen qHTS for small molecule stabilizers of the endoplasmic reticulum resident proteome: GLuc-NoTag assay (AID 1508627).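 As to activity change, negative = inhibition: SH-SY5Y cells given compound then 100 nM thapsigargin to empty ER calcium; 0% = thapsigargin alone and -100% = DMSO vehicle control.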 The settings on record: Gaussia luciferase NoTag secretion counterscreen, luminescence, thapsigargin 100 nM for final 4 h; series mostly up to 76.4 µM; activity change, negative = inhibition: at the top concentration. A digest of the protocol: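 Counterscreen line: SH-SY5Y-GLuc-NoTag cells, treated with compound 19 hr before a 4 hr, 100 nM thapsigargin calcium depletion. Secreted Gaussia luciferase in the medium was measured by luminescence after coelenterazine was added (0.07x final), with cells unlysed.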
(The purpose of a counterscreen is to sort out artefacts and off-target activity.)
As for `COc1cccc(Cn2c(=O)c(C)nc3cnc(N4CCNCC4)nc32)c1`, the Potency was 28.2 µM (active).

For `CN1CCN(c2ncc3nc(-c4cc(F)cc(F)c4)c(=O)n(-c4ccccc4)c3n2)CC1`, the “activity change, negative = inhibition” value was 10.2%.

On to `O=c1c(-c2ccc(Cl)cc2)nc2cnc(Oc3ccccc3)nc2n1C1CC1`, for which the “activity change, negative = inhibition” value is 5.56%.

Turning to `COc1cccc(-c2nc(N3CCN(C)CC3)c3ccccc3n2)c1`, the “activity change, negative = inhibition” value is -23%.

In the case of `COCCn1c(=O)c(-c2cn(C)c3ccccc23)nc2cnc(N3CCNCC3)nc21`, the “activity change, negative = inhibition” value is 10.3%.

As to `CN1CCN(c2ncc3nc(-c4ccccc4)c(=O)n(-c4ccccc4)c3n2)CC1`, the “activity change, negative = inhibition” value was 2.89%.

`COc1ccc(-n2c(=O)cnc3cnc(N4CCNCC4)nc32)cc1`: the “activity change, negative = inhibition” value was 9.2%.

As for `O=C(c1cc(C(F)(F)F)cc(C(F)(F)F)c1)N1CCC2(CC1)CCN(c1ccncc1)CC2`, the “activity change, negative = inhibition” value was 1.98%.

As to `O=c1cnc2cnc(N3CCNCC3)nc2n1Cc1ccc(F)cc1`, the “activity change, negative = inhibition” value was 4.47%.

Take `Cc1noc(C)c1-c1nc(N2CCNCC2)c2ccccc2n1`: the “activity change, negative = inhibition” value is 24.3%.

Turning to `CN(C)c1ccc(-c2nccc(NCCN3CCOCC3)n2)cc1`, the “activity change, negative = inhibition” value is 5.15%.

As to `COCCn1c(=O)c(-c2ccc(OC)cc2)nc2cnc(N3CCNCC3)nc21`, the “activity change, negative = inhibition” value is -16.2%.

For the molecule `O=C(c1cc(C(F)(F)F)cc(C(F)(F)F)c1)N1CCC2(CC1)CCN(c1ccccn1)CC2`, the “activity change, negative = inhibition” value was -15.2%.

For the molecule `O=C(Nc1cccc(F)c1)N1CCCC2(CCNCC2)C1`, the “activity change, negative = inhibition” value is -13.7%.

As for `Cc1ccccc1-c1nc(N2CCN(C)CC2)c2ccccc2n1`, the “activity change, negative = inhibition” value was -14.5%.

Consider `COc1ccc(-n2c(=O)c(-c3ccccc3)nc3cnc(N4CCNCC4)nc32)cc1`, for which the “activity change, negative = inhibition” value was 5.19%.

Regarding `Cn1c(=O)c(CCc2ccccc2)nc2cnc(OCc3ccccc3)nc21`, the “activity change, negative = inhibition” value is 18.6%.
